Source: PubChem BioAssay (EPA / NIEHS)
Inconclusive results are not listed. Calls of active or inactive are those of the source. Rule for the calls, unless noted: active = hit-call score of the fitted dose curve at least 0.9, where 1 is the maximum; inconclusive = response in the unintended direction; inactive = score below 0.9.

Legend:
[1] = molecular target: Cellular tumor antigen p53 (Homo sapiens) (UniProt P04637); experiment: TOX21_p53_BLA_p2_ratio: Tox21 HCT-116 p53 Agonism Beta-lactamase Assay, Ratio, Phase 2 (AID 2283592)
Cellular tumor antigen p53 (Homo sapiens), sequence (P04637 whole entry, looked up): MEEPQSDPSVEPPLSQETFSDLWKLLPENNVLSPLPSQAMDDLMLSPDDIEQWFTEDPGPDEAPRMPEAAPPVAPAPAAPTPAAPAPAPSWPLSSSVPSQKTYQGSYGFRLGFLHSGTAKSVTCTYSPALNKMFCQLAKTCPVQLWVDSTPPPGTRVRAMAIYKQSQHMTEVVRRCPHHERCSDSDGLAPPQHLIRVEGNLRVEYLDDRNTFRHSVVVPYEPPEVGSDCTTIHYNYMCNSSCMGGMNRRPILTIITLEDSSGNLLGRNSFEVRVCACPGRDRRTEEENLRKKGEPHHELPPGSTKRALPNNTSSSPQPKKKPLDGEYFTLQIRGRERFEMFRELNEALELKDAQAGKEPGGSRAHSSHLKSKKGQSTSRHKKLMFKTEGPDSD
Method in brief: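 An inducible beta-lactamase reporter in HCT116 cells signals p53 pathway activation. After 16 h chemical exposure at 37C, cells load CCF4-AM substrate for 2 h at room temperature; activity is the cleaved/uncleaved emission ratio relative to DMSO.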

[2] = TOX21_p53_BLA_p3_viability: Viability Assessment in the Tox21 HCT-116 p53 Agonism Beta-lactamase Assay, Phase 3 (AID 2283593);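 note: cells exposed to compound for 16 h before reading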
Method in brief: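 Cellular ATP was quantified by CellTiter-Glo luminescence, read after 30 min at room temperature. Beforehand, HCT116 cells (4000/well) received compound 5 h post-seeding, 217-fold diluted from DMSO, then incubated 16 h at 37C.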

[3] = molecular target: Cellular tumor antigen p53 (Homo sapiens) (UniProt P04637); experiment: TOX21_p53_BLA_p3_ratio: Tox21 HCT-116 p53 Agonism Beta-lactamase Assay, Ratio, Phase 3 (AID 2283596)
Method in brief: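 HCT116 p53-bla cells (4000/well) given compound in DMSO (217-fold dilution) after 5 h, incubated 16 h at 37C. CCF4-AM substrate 2 h at room temperature; 460/530 nm emission ratio, gain fitted against DMSO.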

[4] = TOX21_p53_BLA_p4_viability: Viability Assessment in the Tox21 HCT-116 p53 Agonism Beta-lactamase Assay, Phase 4 (AID 2283597);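 note: hits lower the luminescence signal meaning cytotoxicity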
Method in brief: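 Compound exposure of HCT116 cells lasts 16 h at 37C, 5% CO2, with DMSO stocks diluted 217-fold. Cellular ATP is then quantified by CellTiter-Glo luminescence after 30 min at room temperature.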

[5] = molecular target: Cellular tumor antigen p53 (Homo sapiens) (UniProt P04637); experiment: TOX21_p53_BLA_p5_ratio: Tox21 HCT-116 p53 Agonism Beta-lactamase Assay, Ratio, Phase 5 (AID 2283599)
Method in brief: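 Beta-lactamase reporter ratio (blue 460 nm over green 530 nm, 405 nm excitation) after 2 h CCF4-AM loading, in HCT-116 cells exposed 16 h at 37 C to compounds pinned at 217-fold dilution. Increases relative to DMSO baseline scored.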

[6] = TOX21_p53_BLA_p5_viability: Viability Assessment in the Tox21 HCT-116 p53 Agonism Beta-lactamase Assay, Phase 5 (AID 2283600)
Method in brief: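 Counter-readout for cytotoxicity: ATP-dependent luminescence from CellTiter-Glo, read in the beta-lactamase wells after 30 min at RT, following a 16 h compound exposure at 37C.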

[7] = molecular target: Cellular tumor antigen p53 (Homo sapiens) (UniProt P04637); experiment: TOX21_p53_BLA_p4_ratio: Tox21 HCT-116 p53 Agonism Beta-lactamase Assay, Ratio, Phase 4 (AID 2283601)
Method in brief: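 Signal is the blue/green (460nm/530nm) ratio of cleaved versus uncleaved CCF4-AM substrate, read after 2 h substrate loading. Cells were HCT116 carrying the p53-responsive beta-lactamase reporter, dosed 16 h at 37C, 5% CO2; CellTiter-Glo measured in parallel.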

[8] = test system: Thyroperoxidase (TPO), gene 54314; experiment: CCTE_Simmons_AUR_rTPO: CCTE's Amplex UltraRed Assay for Thyroperoxidase (TPO) Inhibition, Simmons Lab (AID 2283662)
Method in brief: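 Rat thyroid microsomes (5 ug protein) with 25 uM Amplex UltraRed and 300 uM H2O2 in 200 mM phosphate buffer, 30 min at 37C in dark; fluorescence 544/590 nm. Eight concentrations, 5 nM–87.5 uM final, 0.5% DMSO, triplicate biological replicates.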

[9] = molecular target: Luciferin 4-monooxygenase (Photinus pyralis) (UniProt P08659); experiment: CCTE_Simmons_QuantiLum_inhib_2: CCTE's Firefly Luciferase Inhibition Assay, Simmons Lab (AID 2283767)
Luciferin 4-monooxygenase (Photinus pyralis), sequence (P08659 whole entry, looked up): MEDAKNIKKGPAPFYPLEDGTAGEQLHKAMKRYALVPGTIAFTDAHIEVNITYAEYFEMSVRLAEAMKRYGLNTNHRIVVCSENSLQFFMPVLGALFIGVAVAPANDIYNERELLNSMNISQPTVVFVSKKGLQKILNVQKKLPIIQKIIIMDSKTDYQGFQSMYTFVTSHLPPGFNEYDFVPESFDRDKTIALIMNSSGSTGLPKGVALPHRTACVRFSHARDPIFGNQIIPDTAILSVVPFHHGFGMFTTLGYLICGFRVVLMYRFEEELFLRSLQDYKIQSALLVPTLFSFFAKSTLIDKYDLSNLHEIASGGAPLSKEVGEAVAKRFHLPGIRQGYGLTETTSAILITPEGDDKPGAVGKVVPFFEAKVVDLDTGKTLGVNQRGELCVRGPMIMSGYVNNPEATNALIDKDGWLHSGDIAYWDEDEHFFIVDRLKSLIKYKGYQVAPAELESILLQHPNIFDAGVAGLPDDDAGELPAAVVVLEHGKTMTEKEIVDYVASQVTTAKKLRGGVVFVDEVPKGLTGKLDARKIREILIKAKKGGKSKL
Method in brief: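 Luminescence loss relative to DMSO vehicle defines inhibition; detection reagent containing 150 uM D-luciferin and 147 uM dATP (final, pH 7.8) is injected immediately before each read. Enzyme is preincubated with an 8-point titration (5 nM–87.5 uM final) for 30 min at 37C.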

[10] = molecular target: Nucleoli Translocation, AR (gene 367) (UniProt P10275); experiment: UPITT_HCI_U2OS_AR_TIF2_Nucleoli_Antagonist: University of Pittsburgh U2OS Androgen Receptor-Transcriptional Intermediary Factor 2 (AR-TIF2) Antagonism High Content Imaging Assay for Nucleoli Translocation (AID 2283997)
Nucleoli Translocation, AR (gene 367), sequence (P10275 whole entry, looked up): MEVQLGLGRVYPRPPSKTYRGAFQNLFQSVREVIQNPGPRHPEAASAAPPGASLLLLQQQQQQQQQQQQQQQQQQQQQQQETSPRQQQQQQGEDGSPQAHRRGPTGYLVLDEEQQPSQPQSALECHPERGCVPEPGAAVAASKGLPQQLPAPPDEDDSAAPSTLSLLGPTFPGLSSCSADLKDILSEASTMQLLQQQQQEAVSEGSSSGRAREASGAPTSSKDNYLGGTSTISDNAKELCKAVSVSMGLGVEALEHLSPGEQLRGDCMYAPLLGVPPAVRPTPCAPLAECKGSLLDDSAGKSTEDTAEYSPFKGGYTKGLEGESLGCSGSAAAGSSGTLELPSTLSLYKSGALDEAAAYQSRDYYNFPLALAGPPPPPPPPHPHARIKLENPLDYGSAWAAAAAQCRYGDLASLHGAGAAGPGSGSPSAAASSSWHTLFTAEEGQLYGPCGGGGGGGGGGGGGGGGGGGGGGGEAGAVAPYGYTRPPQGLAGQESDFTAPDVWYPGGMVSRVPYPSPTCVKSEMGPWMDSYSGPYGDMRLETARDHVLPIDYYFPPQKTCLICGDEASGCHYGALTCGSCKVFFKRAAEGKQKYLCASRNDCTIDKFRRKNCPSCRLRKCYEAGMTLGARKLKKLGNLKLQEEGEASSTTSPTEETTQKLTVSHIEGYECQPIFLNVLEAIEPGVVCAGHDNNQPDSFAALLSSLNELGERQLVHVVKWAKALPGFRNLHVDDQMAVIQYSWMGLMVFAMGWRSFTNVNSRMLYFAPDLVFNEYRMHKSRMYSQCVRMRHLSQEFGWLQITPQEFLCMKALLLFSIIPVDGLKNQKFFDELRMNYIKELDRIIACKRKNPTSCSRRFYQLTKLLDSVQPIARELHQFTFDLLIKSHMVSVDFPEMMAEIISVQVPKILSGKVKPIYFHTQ
Method in brief: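 Measured quantity was AR-RFP fluorescence localized to nucleoli in engineered U2OS cells also bearing TIF2-GFP, acquired on automated high-content imagers. Primary testing used 20 uM compound; actives were confirmed in triplicate wells.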

[11] = molecular target: Ratio of Nucleoli Translocation and Cytoplasm, AR (gene 367) (UniProt P10275); experiment: UPITT_HCI_U2OS_AR_TIF2_Nucleoli_Cytoplasm_Ratio_Antagonist: University of Pittsburgh U2OS Androgen Receptor-Transcriptional Intermediary Factor 2 (AR-TIF2) Antagonism High Content Imaging Assay for Ratio of Nucleoli Translocation and Cytoplasm (AID 2283999);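 note: antagonists lower the DHT-driven ratio of nucleolar to cytoplasmic red signal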
Ratio of Nucleoli Translocation and Cytoplasm, AR (gene 367), sequence (P10275 whole entry, looked up, the tested form may be a part): as the sequence (P10275 whole entry, looked up) above
Method in brief: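 Human osteosarcoma U2OS line, AR fused to RFP, coactivator TIF2 fused to GFP. Cpds 20 uM final, 0.2% DMSO (screen); 0.195–50 uM final, 0.5% DMSO (CRC). Endpoint: nucleoli/cytoplasm red signal ratio, DHT as baseline, loss-of-signal antagonist mode.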

[12] = molecular target: Ratio of Nucleoli Translocation and Cytoplasm, AR (gene 367) (UniProt P10275); experiment: UPITT_HCI_U2OS_AR_TIF2_Nucleoli_Cytoplasm_Ratio_Agonist: University of Pittsburgh U2OS Androgen Receptor-Transcriptional Intermediary Factor 2 (AR-TIF2) Agonism High Content Imaging Assay for Ratio of Nucleoli Translocation and Cytoplasm (AID 2284000);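 note: hits raise the red nucleolar to cytoplasm ratio above vehicle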
Method in brief: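 Read-out first: nucleolar-to-cytoplasm ratio of red (AR-RFP) signal, quantified by high-content imaging in U2OS cells co-expressing TIF2-GFP. Activity is scored as signal increase over DMSO. Single-point screening used 20 uM final (0.2% DMSO).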

[13] = CCTE_Harrill_HTTr_Viability_MCF7: CCTE's 6-hour Cell Viability Assessment for the High-Throughput Transcriptomics (HTTr) Platform, in MCF-7 cells cultured in DMEM + 10% fetal bovine serum, Harrill Lab (AID 2284010; active = hit-call score of the fitted dose curve at least 0.9, where 1 is the maximum; inactive = score below 0.9)
Method in brief: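 Cells were dosed with chemicals in an eight-point dilution series, imaged 6 hours later for propidium iodide uptake, and the endpoint was analyzed by bidirectional fitting against DMSO as negative control.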

[14] = CCTE_Harrill_HTTr_Apoptosis_MCF7: CCTE's 6-hour Apoptosis Assessment for the High-Throughput Transcriptomics (HTTr) Platform, in MCF-7 cells cultured in DMEM + 10% fetal bovine serum, Harrill Lab (AID 2284011; active = hit-call score of the fitted dose curve at least 0.9, where 1 is the maximum; inactive = score below 0.9)
Method in brief: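 Cells are dosed with test chemicals at eight concentrations and imaged 6 hours later for caspase-3/7 activity using a green fluorogenic detection reagent. Activity is fitted in both directions against DMSO controls.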

[15] = CCTE_Shafer_MEA_dev_firing_rate_mean: CCTE's Neural Network Formation Assay for Mean Firing Rate, Shafer Lab (AID 2284031; active = hit-call score of the fitted dose curve at least 0.9, where 1 is the maximum; inactive = score below 0.9)
Method in brief: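 Rat primary cortical neurons were seeded on multielectrode arrays and treated from plating through day 12, with redosing at each feed. Spontaneous spiking was recorded four times; mean firing rate AUC was fitted downward against DMSO.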

[16] = CCTE_Shafer_MEA_dev_active_electrodes_number: CCTE's Neural Network Formation Assay for Number of Active Electrodes, Shafer Lab (AID 2284040)
Method in brief: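 Primary rat cortical neurons on 16-electrode MEA wells, exposed from day 0 through day 12 with compound renewed at DIV 5 and 9 feeds. Active electrodes (mean firing ≥5 spikes/min) counted at DIV 5, 7, 9, 12; trapezoidal AUC across days, loss-of-signal versus DMSO.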

[17] = CCTE_Shafer_MEA_dev_burst_rate: CCTE's Neural Network Formation Assay for Burst Rate, Shafer Lab (AID 2284042; active = hit-call score of the fitted dose curve at least 0.9, where 1 is the maximum; inactive = score below 0.9)
Method in brief: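 Primary rat cortical neurons on PEI-coated 48-well MEA plates (laminin added with cells at plating) (16 electrodes/well), exposed from plating to day 12, dosing renewed at DIV 5 and 9. Burst rate averaged over active electrodes, recorded DIV 5, 7, 9, 12, summarized as AUC; loss versus DMSO.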

Measured: AC50

c1ccc2cc3c(cc2c1)-c1cccc2cccc-3c12
active: [1] 3.24 µM | [3] 11 µM | [5] 4.58 µM | [7] 1.98 µM | [10] 1.19 µM
inactive: all other assays above
